Test results as given in PubChem BioAssay (NCATS).
Inconclusive results are not listed. A number with no mark means an inactive call. Activity calls are given as the source filed them. Calls come from the whole dose curve; as a rule, active = well fitted cell-killing curve with a large enough effect; inconclusive = small, poorly fitted or top-dose-only effect; inactive = flat fitted curve, though single readings scatter.

Assay: Cell Viability - LYMP2-023 (AID 975); note: nearly all actives have a fitted effect of over 55% in size
Conditions: LYMP2-023 lymphoblastoid cell viability; series mostly up to 92.2 µM; activity change, negative = cytotoxicity: at the top concentration
Source text: NIH Chemical Genomics Center [NCGC]
NIH Molecular Libraries Screening Centers Network [MLSCN]
National Institutes of Environmental Health Sciences [NIEHS]
National Toxicology Program [NTP]
We have developed a 1536-well cell-based assay for quantitative high throughput screening (qHTS) against a number of cell lines to determine in vitro cytotoxicity of small molecules. This particular assay uses a human lymphoblastoid cell line (LYMP2-023) purchased from Coriell Institute for Medical Research.
NCGC Assay Protocol Summary:
The CellTiter-Glo luminescent cell viability assay (Promega) is a homogeneous method to measure the number of viable cells in culture. The end point readout of this assay is based on quantitation of intracellular ATP, an indicator of metabolic activity, using the luciferase reaction. Luciferase catalyzes the oxidation of beetle Luciferin to oxyluciferin and light in the presence of ATP. The luminescent signal is proportional to amount of ATP present.
Using the CellTiter-Glo luminescent cell viability assay, the amount of cellular ATP was measured in the lymphoblastoid cell line with complete culture medium following compound treatment for 24 hours. The assay was performed in opaque white Kalypsys 1536-well plates. In the screen, tetraoctylammonium bromide was used as positive control. Library compounds were measured for their ability to cause acute toxicity in the cell line, as reflected by a decrease in intracellular ATP levels, in a concentration-dependent manner. […] AC50 values were determined from concentration-response data modeled with the standard Hill equation.
qHTS protocol for CellTiter Glo lymphoblastoid cellular assay
[Step] [Parameter] [Value] [Description]
1. Reagent; 5 uL; 2500 lymphoblastoid cells/well
2. Time; 5 hr; 37 C incubation
4. Controls; 23 nL; Tetraoctylammonium bromide 6.4pM to 92 uM
5. Time; 24 hr; 37 C incubation
6. Reagent; 5 uL; CellTiter Glo reagent
7. Time; 30 min; Room Temperature
8. Detection; Luminescence; Viewlux plate reader
Keywords: cell viability, cytotoxicity, lymphoblastoid cell line, luminescence, NTPHTS, NTPHTS_NCGC, NIEHS, DSSTox, MLSMR, MLSCN, NIH Roadmap, qHTS, NCGC
Potency is the fitted concentration of half-maximal effect.

| SMILES | activity change, negative = cytotoxicity [%] | Potency |
| --- | --- | --- |
| ClC(Cl)C(Cl)Cl | -4.52 | – |
| CN(C)c1ccc(N(C)C)cc1 | -24.2 | – |
| ClC=CCl | 2.63 | – |
| Cc1cnc[nH]1 | 0.262 | – |
| Nc1ccc2ccccc2c1 | 1.23 | – |
| Oc1c(Cl)cccc1Cl | 1.27 | – |
| N#CCc1ccccc1 | -29.7 | – |
| CN(C)c1ccccc1 | 0.47 | – |
| CC(C)CON=O | 1.75 | – |
| CC(C)C#N | 6.79 | – |
| [N-]=[N+]=[N-] | -3.51 | – |
| C=COC(C)=O | -4.29 | – |
| [O-][Cl+2]([O-])O | -1.01 | – |
| CC(C)(C)C(O)(CCc1ccc(Cl)cc1)Cn1cncn1 (stereo not given) | -7.55 | – |
| Brc1cccc(-c2ccccc2)c1 | -0.995 | – |
| O=[N+]([O-])c1c(Cl)c(Cl)c(Cl)c(Cl)c1Cl | -13.6 | – |
| OCCOCCO | -13.9 | – |
| O=[N+]([O-])c1cccc2c([N+](=O)[O-])cccc12 | 1.24 | – |
| Clc1ccc(C(c2ccccc2Cl)C(Cl)(Cl)Cl)cc1 (stereo not given) | -9.07 | – |
| Nc1ccc(Cc2ccc(N)c(Cl)c2)cc1Cl | -2.15 | – |

| SMILES | activity change, negative = cytotoxicity [%] | Potency |
| --- | --- | --- |
| Nc1cc(Cl)cc(C(=O)O)c1Cl | -0.439 | – |
| O=C(O)CCl | -4.34 | – |
| Cc1ccc2c(c1N)C(=O)c1ccccc1C2=O | -3.15 | – |
| c1ccc2c(c1)CCNC2 | -2.18 | – |
| O=[N+]([O-])CCO | -4.91 | – |
| O=[N+]([O-])c1ccc(Cl)c(Cl)c1Cl | -3.04 | – |
| O=P(OCCCl)(OCCCl)OCCCl | -2.78 | – |
| c1ccc(N=NNc2ccccc2)cc1 | 1.42 | – |
| CC(C)OS(C)(=O)=O | 9.95 | – |
| Cc1cc(-c2cc(C)c(N)c(C)c2)cc(C)c1N | 1.33 | – |
| O=[N+]([O-])/C=C/c1ccccc1 | – | 50.1 µM (active) |
| ClCCBr | -2.07 | – |
| CN(C)c1ccc(N=Nc2ccccc2)cc1 | -19.7 | – |
| BrCC(Br)C1CCC(Br)C(Br)C1 (stereo not given) | -8.74 | – |
| COc1c(C(C)(C)C)cc([N+](=O)[O-])c(C)c1[N+](=O)[O-] | -1.6 | – |
| Oc1cc(Cl)c(Cl)c(Cl)c1Cl | -27.5 | – |
| O=[N+]([O-])c1ccc(O)c([N+](=O)[O-])c1 | 1.38 | – |
| Cc1ccc(N)c(N)c1 | -30.7 | – |
| N#CCBr | -3.98 | – |
| O=NN1CCCCC1 | -0.0303 | – |
